Assay results as given in PubChem BioAssay (NCATS).
“And” between values parts separate entries of the source, which are not always exact repeats. Identical values can stand only once. Inconclusive results are not listed. The source made the active and inactive calls. Calls follow the shape of the dose curve; as a rule, active = well fitted curve in the direction sought with a large enough effect; inconclusive = small, poorly fitted or top-dose-only effect, or another doubt; inactive = no such curve, though single readings can be large; an effect the other way counts as inactive or inconclusive.

Tests used:
CRL-7250 = normal cell line; assay: Cytotoxic Profiling of Annotated Libraries Using Quantitative High-Throughput Screening (AID 1296008); settings: Five cell lines viability, CellTiter-Glo ATP luminescence, 48-72 h; max response: active compounds read low; also: nearly all actives have a fitted effect of over 60% in size; as to max response: % is scaled to controls: 0 for no effect and ±100 for the full control effect
Summary of the method: (§1)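 Compounds were pin-transferred onto cells and incubated 48 or 72 hr at 37 degree Celsius, 95% humidity. CellTiter-Glo was added, plates sat 10 min at room temperature, then ATP-coupled luminescence was imaged as the viability read-out.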

HEK293 = assay: as above; settings: Five cell lines viability, CellTiter-Glo ATP luminescence, 48-72 h; max response: active compounds read low
Summary of the method: as §1

HaCat [1] = assay: as above; settings: Five cell lines viability, CellTiter-Glo ATP luminescence, 48-72 h; max response: active compounds read low
Summary of the method: as §1

NIH3T3 [2] = assay: as above; settings: Five cell lines viability, CellTiter-Glo ATP luminescence, 48-72 h; max response: active compounds read low
Summary of the method: as §1

HACAT [3] = assay: qHTS assay to identify novel small-molecules to repurpose for Merkel cell carcinoma treatment (AID 1296009); settings: MCC and control cell lines, CellTiter-Glo viability, 72 h; at 44.8 µM (top of the series) unless noted; also: nearly all actives have a fitted effect of over 60% in size
Summary of the method: (§2)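 Cells exposed to NPC (8-point) and MIPE (11-point) compound dilutions for 72 hr at 37 degree celsius; viability read by CellTiter-Glo luminescence, normalized to no-cell and DMSO in-plate controls.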

HEK293T = assay: as above; settings: MCC and control cell lines, CellTiter-Glo viability, 72 h; series mostly up to 44.8 µM
Summary of the method: as §2

C33A = assay: Primary qHTS to identify gynecologic anti-cancer compounds using libraries of approved drugs and bioactive compounds (AID 1345084); settings: Gynecologic cancer cell panel viability, ATPlite luminescence, 48 h; series mostly up to 57.5 µM; also: nearly all actives have a fitted effect of over 55% in size
Summary of the method: (§3)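 Cytotoxicity screen measuring ATP content by luciferase luminescence. Each compound is applied at five concentrations for 48 h at 37 C with 5% CO2.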

CAOV3 = assay: as above; settings: Gynecologic cancer cell panel viability, ATPlite luminescence, 48 h; series mostly up to 57.5 µM
Summary of the method: as §3

CASKI = assay: as above; settings: Gynecologic cancer cell panel viability, ATPlite luminescence, 48 h; series mostly up to 57.5 µM
Summary of the method: as §3

Es-2 = assay: as above; settings: Gynecologic cancer cell panel viability, ATPlite luminescence, 48 h; series mostly up to 57.5 µM
Summary of the method: as §3

HeLa = assay: as above; settings: Gynecologic cancer cell panel viability, ATPlite luminescence, 48 h; series mostly up to 57.5 µM
Summary of the method: as §3

KB-3-1 = assay: Cytotoxic Profiling of Annotated Libraries Using Quantitative High-Throughput Screening (AID 1296008); settings: Five cell lines viability, CellTiter-Glo ATP luminescence, 48-72 h; max response: active compounds read low; also: nearly all actives have a fitted effect of over 60% in size; as to max response: % is scaled to controls: 0 for no effect and ±100 for the full control effect
Summary of the method: as §1

NIH3T3 [4] = assay: qHTS assay to identify novel small-molecules to repurpose for Merkel cell carcinoma treatment (AID 1296009); settings: MCC and control cell lines, CellTiter-Glo viability, 72 h; at 44.8 µM (top of the series) unless noted; also: nearly all actives have a fitted effect of over 60% in size
Summary of the method: as §2
Potency is read from the fitted curve at half-maximal effect.

COc1c(C)c2c(c(O)c1C/C=C(\C)CC/C=C(\C)CCC(=O)O)C(=O)OC2
inactive: max response (CRL-7250) -4.04% | outcome (HEK293) | outcome (HaCat [1]) | max response (NIH3T3 [2]) 0.0064% | outcome (HACAT [3]) | Potency (HEK293T) | Potency (C33A) | Potency (CAOV3) | Potency (CASKI) | Potency (Es-2) | Potency (HeLa)

O=C(O)C[C@H](O)C[C@H](O)/C=C/c1c(C2CC2)nc2ccccc2c1-c1ccc(F)cc1
active: Potency (CRL-7250) 731 nM | Potency (HEK293) 5.8 µM | Potency (HaCat [1]) 7310 nM | Potency (KB-3-1) 4.61 µM | Potency (NIH3T3 [2]) 14.6 µM | Potency (HeLa) 8910 nM

CC(=O)O[C@@H]1[C@@H](OC(=O)/C=C/c2ccccc2)[C@H](C)O[C@@H](O[C@H]2[C@@H]3C=CO[C@@H](O[C@@H]4O[C@H](CO)[C@@H](O)[C@H](O)[C@H]4O)[C@@H]3[C@@]3(CO)O[C@@H]23)[C@@H]1OC(C)=O
inactive: max response (CRL-7250) -9.67% | outcome (HEK293) | max response (HaCat [1]) -6.34% | outcome (NIH3T3 [2]) | Potency (HEK293T) | outcome (NIH3T3 [4]) inactive [at 17.4 µM] | Potency (C33A) | Potency (CAOV3) | Potency (CASKI) | Potency (Es-2) | Potency (HeLa)

CCCCS(=O)(=O)Nc1ncnc(OCCOc2ncc(Br)cn2)c1-c1ccc(Br)cc1
inactive: max response (CRL-7250) -8.77% | outcome (HEK293) | outcome (HaCat [1]) | max response (NIH3T3 [2]) 1.6% | outcome (HACAT [3]) | Potency (HEK293T) | Potency (C33A) | Potency (CAOV3) | Potency (CASKI) | Potency (Es-2) | Potency (HeLa)

CC1CCC2(C(=O)OC3OC(CO)C(O)C(O)C3O)CCC3(C)C(=CCC4C5(C)CC(O)C(O)C(C)(C(=O)O)C5CCC43C)C2C1(C)O (configuration not stated)
inactive: max response (CRL-7250) 3.23% | outcome (HEK293) | outcome (HaCat [1]) | outcome (NIH3T3 [2]) | outcome (HACAT [3]) inactive [at 17.4 µM] | Potency (HEK293T) | outcome (NIH3T3 [4]) inactive [at 17.4 µM] | Potency (C33A) | Potency (CAOV3) | Potency (CASKI) | Potency (Es-2) | Potency (HeLa)

COc1ccc(C(OC2OC(CO)C(O)C(O)C2O)C(C)O)cc1 (configuration not stated)
inactive: max response (CRL-7250) -9.11% | outcome (HEK293) | outcome (HaCat [1]) | outcome (NIH3T3 [2]) | outcome (HACAT [3]) | Potency (HEK293T) | outcome (NIH3T3 [4]) | Potency (C33A) | Potency (CAOV3) | Potency (CASKI) | Potency (Es-2) | Potency (HeLa)

CC(=O)c1c(O)cc2cccc3c2c1CC(C)(O)O3 (configuration not stated)
inactive: outcome (CRL-7250) | outcome (HEK293) | outcome (HaCat [1]) | max response (NIH3T3 [2]) -0.44% | outcome (HACAT [3]) | Potency (HEK293T) | Potency (C33A) | Potency (CAOV3) | Potency (CASKI) | Potency (Es-2) | Potency (HeLa)

CC(=O)c1cnc2ccc(-c3cc(Cl)c(O)c(Cl)c3)nc2c1NC1CCC(CN(C)C)CC1 (configuration not stated)
active: Potency (CRL-7250) 166 nM and 1.19 µM | Potency (HEK293) 52.4 nM and 237 nM | Potency (HaCat [1]) 33.1 nM | Potency (KB-3-1) 0.075 µM | Potency (NIH3T3 [2]) 93.3 nM and 299 nM | Potency (C33A) 224 nM | Potency (CASKI) 1000 nM | Potency (Es-2) 891 nM

COc1cc(/C=C/C(=O)OC2CC3CCC2(C)C3(C)C)ccc1O (configuration not stated)
inactive: outcome (CRL-7250) | outcome (HEK293) | max response (HaCat [1]) -0.121% | outcome (NIH3T3 [2]) | Potency (HEK293T) | outcome (NIH3T3 [4]) | Potency (C33A) | Potency (CAOV3) | Potency (CASKI) | Potency (Es-2) | Potency (HeLa)

COc1ccc(C2=CC(=O)OC2Cc2ccc(O)cc2)c(O)c1 (configuration not stated)
inactive: outcome (CRL-7250) | outcome (HEK293) | outcome (HaCat [1]) | max response (NIH3T3 [2]) 1.17% | outcome (HACAT [3]) | Potency (HEK293T) | Potency (C33A) | Potency (CAOV3) | Potency (CASKI) | Potency (Es-2) | Potency (HeLa)

O=C1NC(=Nc2ccccc2F)S/C1=C\c1ccc(C(=O)O)cc1
inactive: max response (CRL-7250) -10.7% | outcome (HEK293) | outcome (HaCat [1]) | max response (NIH3T3 [2]) -1.07% | outcome (HACAT [3]) | Potency (HEK293T) | Potency (C33A) | Potency (CAOV3) | Potency (Es-2) | Potency (HeLa)

OCCO[C@@H]1[C@@H](O)[C@H](O)[C@@H](CO)O[C@@H]1O
inactive: max response (KB-3-1) 22%

C[C@@H]1C[C@H]2[C@@H]3CCC4=CC(=O)C=C[C@]4(C)[C@@]3(F)[C@@H](O)C[C@]2(C)[C@@]1(O)C(=O)COP(=O)(O)O
inactive: max response (CRL-7250) -4.68% | max response (HEK293) 4.74% | max response (KB-3-1) 13.8% | outcome (KB-3-1) | Potency (C33A) | Potency (CAOV3) | Potency (CASKI) | Potency (Es-2) | Potency (HeLa)

CCC(=O)OCC(=O)[C@@]1(OC(=O)CC)[C@H](C)C[C@H]2[C@H]3[C@H]([C@@H](O)C[C@@]21C)[C@@]1(C)C=CC(=O)C=C1C[C@H]3Cl
inactive: max response (KB-3-1) 31.3%

COc1ccc(C[C@H](N)C(=O)N[C@H]2[C@@H](O)[C@H](n3cnc4c(N(C)C)ncnc43)O[C@@H]2CO)cc1
active: Potency (CRL-7250) 920 nM | Potency (HaCat [1]) 1300 nM | Potency (KB-3-1) 5.17 µM and 517 nM | Potency (NIH3T3 [2]) 2.31 µM | Potency (HEK293T) 1160 nM | Potency (C33A) 2820 nM | Potency (CAOV3) 1120 nM | Potency (CASKI) 1580 nM | Potency (Es-2) 3160 nM | Potency (HeLa) 2000 nM

CC(=O)Oc1c(C)cc(OCC(O)CNC(C)C)c(C)c1C (configuration not stated)
inactive: max response (KB-3-1) 4.82%

COc1cc2c(cc1O)CCN[C@]21CS[C@@H]2c3c(OC(C)=O)c(C)c4c(c3[C@H](COC1=O)N1[C@@H]2[C@H]2c3c(cc(C)c(OC)c3O)C[C@@H]([C@@H]1O)N2C)OCO4
active: Potency (KB-3-1) 5.2 nM and 28.2 nM

CC1(C)O[C@@H]2C[C@H]3[C@@H]4CCC5=CC(=O)C=C[C@]5(C)[C@H]4[C@@H](O)C[C@]3(C)[C@]2(C(=O)CO)O1
inactive: max response (KB-3-1) -0.986%

CCC(=O)O[C@]1(C(=O)CCl)[C@@H](C)C[C@H]2[C@@H]3C[C@H](F)C4=CC(=O)C=C[C@]4(C)[C@@]3(F)[C@@H](O)C[C@@]21C
inactive: max response (CRL-7250) -3.75% | max response (HaCat [1]) -1.16% | max response (KB-3-1) -4.75% and -10.3% | max response (NIH3T3 [2]) 1.57% | Potency (C33A) | Potency (CAOV3) | Potency (CASKI) | Potency (Es-2) | Potency (HeLa)

COc1ccc(C[C@@H](C)NC[C@H](O)c2ccc(O)c(NC=O)c2)cc1
inactive: max response (KB-3-1) 2.59%

CO[C@@H]1[C@@H](O[C@@H]2O[C@H](C)[C@@H](O[C@H]3C[C@@](C)(O)[C@@H](OC(=O)CC(C)C)[C@H](C)O3)[C@H](N(C)C)[C@H]2O)[C@@H](CC=O)C[C@@H](C)C(=O)/C=C/C2OC2C[C@@H](C)OC(=O)C[C@H]1OC(C)=O (some centres not stated)
inactive: max response (KB-3-1) 20.2%

CN(C)CC/C=C1/c2ccccc2CSc2ccccc21
inactive: max response (KB-3-1) -13.6%

N[C@H](C(=O)O)[C@@H]1CC(Cl)=NO1
active: Potency (KB-3-1) 20.6 µM

NS(=O)(=O)OC[C@@H]1C[C@@H](n2ccc3c(N[C@H]4CCc5ccccc54)ncnc32)C[C@@H]1O
inactive: Potency (CASKI) | Potency (HeLa)
active: Potency (CRL-7250) 1.3 µM and 651 nM | Potency (HEK293) 291 nM and 366 nM | Potency (HaCat [1]) 5170 nM | Potency (CAOV3) 631 nM | Potency (Es-2) 3160 nM

CCOc1cc2ncc(C#N)c(Nc3ccc(OCc4ccccn4)c(Cl)c3)c2cc1NC(=O)/C=C/CN(C)C
inactive: max response (KB-3-1) -14.4% | Potency (C33A) | Potency (CAOV3) | Potency (Es-2)
active: Potency (HEK293) 1.42 µM | Potency (HaCat [1]) 224 nM

CCc1nc(C(N)=O)c(Nc2ccc(N3CCC(N4CCN(C)CC4)CC3)c(OC)c2)nc1NC1CCOCC1
inactive: Potency (Es-2)
active: Potency (CRL-7250) 5240 nM | Potency (HEK293) 1.61 µM and 1.32 µM | Potency (HaCat [1]) 2550 nM | Potency (NIH3T3 [2]) 1.01 µM and 831 nM | Potency (CASKI) 7080 nM | Potency (HeLa) 3550 nM

O=C(O)C1CCCN1 (configuration not stated)
inactive: max response (KB-3-1) 3.27%
